# The OligoGym collection
# Molecular target: AMOTL1
# Assay: pooled miR-30 sensor sort-seq; sequence = guide strand
# Conditions: shRNA
# Note: reference of the scale not given here.
row,Sequence,sensor-assay potency score (higher = more potent)
1,TTGTGGGTCTTCTTGAGTGAGG,-0.72
2,TAGACTTGACCAGACTTTCATA,-0.788
3,TTTGTCTTCATGCCCTTCGTAT,-0.754

# Molecular target: AMPH
# Assay: as above
# Conditions: shRNA
row,Sequence,sensor-assay potency score (higher = more potent)
1,TTCTGGAACAAAGTTGTCCTCA,-0.205
2,TCATAGTCCACTAGCTTCCTGC,-0.747
3,TAAATGAACCACCAGAAGCCGG,-1.23
4,TTTTACTTTAGAACAATCTGTG,0.225
5,TTTACTTTAGAACAATCTGTGA,-0.223
6,TAACATAAAATCCAACTCGTCT,-0.296
7,TTAACATAAAATCCAACTCGTC,-0.669
8,TACTTTAGAACAATCTGTGAAG,-0.229
9,TTTTTGATGGAAGTCTTCCCAC,-0.336
10,TAATTCATCACATCTTCTGCAG,-0.0381
11,TTACTTTAGAACAATCTGTGAA,-0.181
12,TTGCTGCTAAATATCCTCGGAG,-0.441
13,TTGTGAATAATGAAGTATCCTG,-0.215
14,TAACAAAAGTGAACTCTTCAGG,-0.296
15,TAGTCCACTAGCTTCCTGCTGC,0.262
16,TCTGCATACACATAGATCCAGG,-1.05
17,TAGAGATTCGACTCTCATCCTT,0.077
18,TTTCCTTATGAAACTTGGCTTC,-0.107
19,TGATTTGGACTTGCTGTCGGGC,-0.73
20,AAACTCTTCAAACACTTTCTGT,-0.65
21,TTTTTTGCACACATGCTCCATT,-0.524
22,TTGTCTGTGAAGGTGACCGAGG,-0.658
23,TTGATTGCTGCTAAATATCCTC,-0.275
24,TTCTTCGAACTGTTCGTCTTTT,-0.66
